Experimental data reported in the OligoGym collection.

The sequences below were run against FBXO43 (assay: pooled miR-30 sensor sort-seq; sequence = guide strand). Conditions: shRNA.
Also: reference of the scale not given here.

| Sequence | sensor-assay potency score (higher = more potent) |
| --- | --- |
| TAGGCTACAATCATCTTTGGAA | 0.408 |
| AACCTTAACATATTCTTCCTGT | 0.212 |
| TAACAGAAGAGCTTGCTAGAGG | -0.36 |
| TTTATCTTGAACAACAATTTCA | -0.614 |
| TTATCTTGAACAACAATTTCAC | 0.0349 |
| TTCTTGAAAAGAACCCTCCTGG | 0.0426 |

Each sequence was assayed against FBXO8 in the same assay as above. Conditions: shRNA.

| Sequence | sensor-assay potency score (higher = more potent) |
| --- | --- |
| TTTATCATTCGTTAACAGCTGT | 0.355 |
| TAGCACAGTACATAGACAGCAT | 0.733 |
| TTCCTTTGGCGAATCATCCAGG | -0.484 |
| TTGCTCACTGTAGCCTTCTTGT | -1.19 |
| TTAGTCTGAAGTAAAAACTGAA | -0.599 |
| TTGCTCGCAGCCATTCTCCTGC | -0.359 |
| TCATCCAAGACATCTCTCCTTT | 0.239 |
| TAGGACAAGATGGTAAAGCTTA | -0.15 |
| TTCATCATTCGCAAGGTCCTGC | 0.558 |
| TTCATCAAGATAGATTCTCAGT | -0.522 |
| TTGTACAGAAGATAAACTTTGC | -0.385 |

Each sequence was assayed against FBXW9 in the same assay as above. Conditions: shRNA.

| Sequence | sensor-assay potency score (higher = more potent) |
| --- | --- |
| TTGACGTTGCGATCTCGGGAGC | -1.12 |
| TAGATGGTCACCTTCTTGTCAT | -0.453 |
| TCGCTTAGTGCCTAAGGTCTTG | -0.92 |
| TATCTCGCCGAACTGCTGCCCA | -0.658 |
| TTCTCTTCCACCACTGGGTAGG | -0.729 |
| TTCACTGTGCTGTCCCAGGAGC | -1.05 |
| TCGCTCTCAACTGAGAGCGGGG | -1.29 |
| TTCGCTCTCAACTGAGAGCGGG | -0.823 |
| TACTATTTCGCTTAGTGCCTAA | -0.65 |
| TAAGGTCTTGATCAGAACCTGG | -0.161 |
| TCGTAGATGGTCACCTTCTTGT | -0.618 |
| TTCTTCTCTTCCACCACTGGGT | -0.376 |

What follows are sequences tested against FCF1 in the same assay as above. Conditions: shRNA.

| Sequence | sensor-assay potency score (higher = more potent) |
| --- | --- |
| TTCATGGTCGCATACTTCCTTG | -1.25 |
| TCTGAGACTAAGCATTCGCTTC | -1.06 |
| TTTTAGGTTTTAATCTATCCTT | -0.595 |
| TTTTAATCTATCCTTTTCTTTA | -1.02 |
| TTCAGCCATTACACAATCGGTT | -0.926 |
| TTATATTGGAAAAATAAGCAGG | -0.37 |
| TTTAGGTTTTAATCTATCCTTT | -0.181 |
| TTAGGTTTTAATCTATCCTTTT | -0.692 |
| TTCCTTTGTGTGTACATGGTAA | -0.531 |
| TTATGCTGAGTTACTCTCTGTA | 0.221 |
| TTGGGGAACTTCTCTTTCCTTT | -0.569 |
